SNCA viab count: reduces viability of HEK-293 SNCA reporter cells; HEK-293-SNCA-luc viability, GF-AFC fluorescence, 24 h; Potency, µM (series often up to 57.1 µM), most hits filed as cytotoxic; actives 0.12% (n = 150,000); note: nearly all actives have a fitted effect of over 30% in size
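Cytotoxicity counterscreen: after 24 h compound treatment of genome-edited SNCA-luciferase HEK-293 cells, live-cell protease substrate GF-AFC read by fluorescence after 30 min; activity scaled between DMSO (0%) and medium-only (-100%), curves Hill-fitted.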
SNCA expr inh: inhibitors of alpha-synuclein (SNCA) gene expression; actives 0.17% (n = 140,000); AID 1671194; HEK-293 SNCA-luciferase knock-in, luminescence, 24 h; Potency, µM (top dose mostly 57.2 µM), actives largely listed as inhibitors; note: nearly all actives have a fitted effect of over 45% in size
FLuc inh: blocks purified firefly luciferase enzyme activity. P08659. purified P. pyralis luciferase, luminescence, biochemical. Potency, µM (doses to about 115 µM), usual class: inhibitors. actives 2.5% (n = 76,000). AID 1347043; note: nearly all actives have a fitted effect of over 65% in size
Target sequence (P08659 whole entry, looked up): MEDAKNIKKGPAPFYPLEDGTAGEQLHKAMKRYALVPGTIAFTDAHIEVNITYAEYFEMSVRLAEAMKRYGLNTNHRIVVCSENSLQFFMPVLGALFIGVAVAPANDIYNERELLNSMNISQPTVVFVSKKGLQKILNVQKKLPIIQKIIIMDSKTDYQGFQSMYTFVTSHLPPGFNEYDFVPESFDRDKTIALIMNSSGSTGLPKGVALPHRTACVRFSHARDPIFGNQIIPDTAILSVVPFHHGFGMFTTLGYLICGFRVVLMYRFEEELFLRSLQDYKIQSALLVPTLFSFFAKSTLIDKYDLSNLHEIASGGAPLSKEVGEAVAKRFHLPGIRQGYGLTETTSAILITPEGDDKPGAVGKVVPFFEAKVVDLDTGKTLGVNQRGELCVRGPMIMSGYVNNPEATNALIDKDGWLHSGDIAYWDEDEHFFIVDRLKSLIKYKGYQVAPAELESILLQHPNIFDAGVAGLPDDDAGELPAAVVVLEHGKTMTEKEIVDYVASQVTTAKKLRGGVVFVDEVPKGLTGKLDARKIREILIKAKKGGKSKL
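Biochemical qHTS: compound (6-point titration) added to 10uM D-luciferin plus 10uM ATP in Tris acetate pH 7.5 buffer with Mg, Tween-20 and BSA, then purified enzyme at 10nM; light output imaged.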
NPR1 antag: antagonists of human natriuretic peptide receptor Npr1 | HEK293 hNpr1 GloSensor cGMP, ANP-stimulated luminescence | Potency, µM (series often up to 46.3 µM), hits mostly inhibitors | actives 1.6% (n = 76,000) | AID 1347048; calls by dose curve; note: nearly all actives have a fitted effect of over 60% in size
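Compound pre-incubated 30 min at room temperature on GloSensor-loaded HEK293 cells stably carrying hNpr1 and the pGS-40F cGMP biosensor. Stimulation uses hNppA at 0.1 nM final; luminescence is taken at baseline and 20 min post-agonist.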
NIH3T3 tox: cytotoxic compounds in NIH 3T3 cells. AID 1345082. actives 4.3% (n = 94,000). Potency, µM (doses to about 96.7 µM), hits mostly inhibitors. NIH 3T3 viability, CellTiter-Glo ATP luminescence, 48-72 h; note: nearly all actives have a fitted effect of over 55% in size
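ATP-dependent luminescence (CellTiter-Glo) served as the viability signal for NIH 3T3 cells treated with compound for 48 or 72 hr at 37 °C.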
HEK293 tox: kills HEK 293 cells. AID 1345083. actives 6.6% (n = 94,000). Potency, µM (top dose mostly 115 µM), usual class: inhibitors. HEK 293 viability, ATP luminescence (CellTiter-Glo), 48-72 h; note: nearly all actives have a fitted effect of over 60% in size
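qHTS cytotoxicity; HEK 293, 250 cells/well; compound pinned; 48 or 72 hr, 37 degree Celsius, 5% CO2, 95% humidity; CellTiter-Glo, 10 min RT; luminescence (ATP).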
Of the large screens only hits and unclear results are named; the others gave an inactive call. A selection: hits, their analogues and other compounds. The true share with any hit is near 7.4%. Unless noted, calls come from the whole dose curve; as a rule, active = well fitted curve in the direction sought with a large enough effect; inconclusive = small, poorly fitted or top-dose-only effect, or another doubt; inactive = no such curve, though single readings can be large; an effect the other way counts as inactive or inconclusive.

FC(F)(F)SCCn1ccnc1-c1cc2n(n1)CCCNC2	none
Cc1ccc(-c2cccc(CN3CCCC3C(=O)N3CCCC(C)C3)c2)cc1Cl (stereo not given)	NIH3T3 tox 32µM, HEK293 tox inconclusive (no result: SNCA viab count, SNCA expr inh, FLuc inh, NPR1 antag)
CC(=O)NC1CCCc2c1[nH]c1ccc(Cl)cc21 (stereo not given)	NIH3T3 tox inconclusive, HEK293 tox inconclusive
O=C(NCC1CC1)C1CCN(Cc2ccccc2-c2ccccc2F)CC1	HEK293 tox inconclusive (no result: FLuc inh, NPR1 antag)
COC(=O)CC1C(=O)NCCN1C(=O)c1ccccc1-c1ncc[nH]1 (stereo not given)	none
CN(C)CCN1CCN(c2cc(C3CC(N)C3)nc(N)n2)CC1 (stereo not given)	none
COc1ccc(CN2CCC3(CC2)COCCN3C(=O)OCc2ccccc2)cc1O	SNCA viab count inconclusive, NIH3T3 tox inconclusive
O=C1CC(c2ccccc2)N(Cc2ccncc2)CCCN(S(=O)(=O)c2cccc(F)c2)CCN1 (stereo not given)	NIH3T3 tox inconclusive, HEK293 tox 45µM
COCCNC(=O)CC(c1ccc(Cl)cc1)c1c[nH]c2ccc([N+](=O)[O-])cc12 (stereo not given)	NPR1 antag inconclusive, NIH3T3 tox inconclusive, HEK293 tox 39.8µM
O=C1CC(c2noc(Cc3ccc(F)cc3)n2)CN1c1ccc(F)c(Cl)c1 (stereo not given)	NIH3T3 tox 18µM, HEK293 tox 22µM
CC(C)c1noc(C2Cc3ccccc3N2C(=O)CCn2cnnn2)n1 (stereo not given)	none
COc1cc(-c2nc(-c3c(C)noc3C)cc3cc(CN(C)C)oc23)ccn1	NIH3T3 tox 40µM, HEK293 tox 79µM
COc1ccccc1CC(=O)N1CCC2(CC1)N=C(c1ccc(Cl)cc1)NO2	NPR1 antag inconclusive, NIH3T3 tox inconclusive, HEK293 tox 45µM
COc1ccc(-c2nc(C3CC3)nc3c2CCN(Cc2cccnc2)CC3)cc1	NIH3T3 tox inconclusive, HEK293 tox inconclusive
O=C(c1ccc(F)c(Cl)c1)N1CCC2(CC1)CN(c1ccccc1)C2=O	NIH3T3 tox 39.8µM, HEK293 tox 89.1µM
O=C1[C@@H]2C[C@@H](CN2Cc2cnc3ccccc3c2)Oc2ccccc2N1Cc1ccccc1	NIH3T3 tox inconclusive, HEK293 tox 50.1µM
CC(C)NC(=O)C[C@@H]1C[C@H]2O[C@H](CNCc3ccncc3F)[C@@H](O)[C@H]2O1	none
Cc1ccccc1Nc1cnc2ccc(-c3cccc(CO)c3)nn12	NIH3T3 tox inconclusive, HEK293 tox 79µM
O=C(NCc1cccc(F)c1)C1CCCN1c1nccc(Nc2ccccc2F)n1 (stereo not given)	NIH3T3 tox inconclusive, HEK293 tox inconclusive (no result: FLuc inh, NPR1 antag)
CCOC(=O)CC1CCCCN1C(=O)CCC1(Cc2ccc3ccccc3c2)CCC(=O)N1 (stereo not given)	none
COc1ccc(C2Cn3cnc(C(=O)N4CCC(C(=O)Nc5ccc(C)c(C)c5)CC4)c3CO2)cc1 (stereo not given)	none
COC(=O)[C@@H]1Cc2c([nH]c3ccccc23)[C@H]2C[C@@H](NCc3cccnc3)C[C@@H](c3ccccc3)N21	SNCA expr inh inconclusive, NIH3T3 tox inconclusive, HEK293 tox 22µM
O=C(NC1CCCN(c2ccnc3ccnn23)C1)c1ccc2c(c1)OCO2 (stereo not given)	SNCA viab count inconclusive, NIH3T3 tox inconclusive, HEK293 tox 35.5µM (no result: FLuc inh, NPR1 antag)
O=C(Cc1c[nH]c2ncc(-c3cccc(O)c3)cc12)N1CCOCC1	SNCA expr inh inconclusive, NIH3T3 tox inconclusive, HEK293 tox inconclusive
COCCN1CC(CO)C2(CCN(C(=O)c3ccc(C(C)C)cc3)CC2)C1 (stereo not given)	HEK293 tox inconclusive
COc1cccc(N2C(=O)NC(=NC3CCCCC3)C23CCN(C(=O)c2ccccc2)CC3)c1	NIH3T3 tox 32µM (no result: FLuc inh, NPR1 antag)

Screens deposited in PubChem by National Center for Advancing Translational Sciences (NCATS).
